Compounds without any hit were thinned out: in the full panel of roughly 83,000, 20% have a hit.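 Cell lines were cultured in 96-well plates, exposed to a single compound concentration, and assessed for percent growth 48 hours later.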 Values without a mark were called inactive. The source made the active and inactive calls. The calls were made as follows: active = growth percent below 10; inactive = the rest.

Some test systems named below: EKVX NSCLC; SN12C renal; TK-10 renal; ACHN renal; CAKI-1 renal; CCRF-CEM leukemia; MOLT-4 leukemia; SR leukemia; UO-31 renal; A498 renal.
Assay in all cases: NCI-60 one-dose screen, 48 h (100 = growth as untreated, 0 = no growth, -100 = all killed)
Holding throughout (conditions): 10 µM

Regarding `COc1ccc2c(c1)[n+]([O-])c(C#N)c(NC(=O)c1ccco1)[n+]2[O-]`, the growth was 119% in the test with EKVX NSCLC; 110% in the test on SN12C renal; 112% in the test on TK-10 renal; 95.1% in the test with ACHN renal; 96.5% in the test on CAKI-1 renal; 220% with CCRF-CEM leukemia. Further, the growth is 93.3% in the test with MOLT-4 leukemia and 87.4% in the test with SR leukemia.

For the compound `COc1ccc(NC2=NC(C)(CO)CS2)cc1` (stereo not drawn), the growth is 106% in the test with EKVX NSCLC; 91.1% in the test with SN12C renal; 77.7% with UO-31 renal; 110% with TK-10 renal; 94.2% in the test with A498 renal; 89.6% in the test on CCRF-CEM leukemia. Also, the growth in the test on MOLT-4 leukemia is 96.7%; in the test on SR leukemia it was 126%.

Take `Cc1ccc2oc3nc(C)c(C(=O)NCc4ccccc4)cc3c(=O)c2c1`: the growth with EKVX NSCLC was 77.1%; in the test with UO-31 renal, 63%; with TK-10 renal it was 87.2%; with ACHN renal it was 63.8%; in the test on CAKI-1 renal it was 60.3%; with A498 renal, 104%. In addition, the results for the growth with CCRF-CEM leukemia, with MOLT-4 leukemia and in the test on SR leukemia were 76.4%, 64.3% and 79.9%, respectively.

As for `COc1ccc2nc3ccccc3c(NCCNCC(C)O)c2c1` (stereo not drawn), the growth is 7.84% (active) in the test on EKVX NSCLC; 17.9% with UO-31 renal; 8.4% (active) with TK-10 renal; -3.07% (active) with ACHN renal; 42.5% in the test with CAKI-1 renal; -48.5% (active) in the test with A498 renal. The growth with CCRF-CEM leukemia was 5.94% (active); with MOLT-4 leukemia, 6.77% (active); in the test with SR leukemia it was 4.1% (active).

Take `CC1CN(Cc2ccccc2)C(=O)NC1=O` (stereo not drawn): the growth in the test on EKVX NSCLC was 121%; in the test on UO-31 renal, 85.7%; in the test with TK-10 renal it was 104%; in the test on ACHN renal it was 109%; with CAKI-1 renal, 116%; in the test on A498 renal it was 121%. The growth in the test with CCRF-CEM leukemia is 103%; in the test with MOLT-4 leukemia it was 94.2%; in the test with SR leukemia it was 101%.

`CC(=O)c1cc(Br)ccc1O`: the growth in the test on EKVX NSCLC is 107%; in the test with SN12C renal it was 120%; with UO-31 renal it was 98.7%; with TK-10 renal, 111%; with CAKI-1 renal, 111%; in the test on A498 renal, 106%. For the same compound, the growth was 103% with CCRF-CEM leukemia and 102% in the test on SR leukemia.

For the compound `N#CSCC1CC(O)(c2ccccc2)CC(c2ccc(Cl)cc2)O1` (stereo not drawn), the growth in the test on EKVX NSCLC is 54%; in the test with SN12C renal it was 23.2%; with UO-31 renal, 15.1%; with TK-10 renal it was -5.7% (active); with CAKI-1 renal, 44.5%; in the test with MOLT-4 leukemia, -11.5% (active). In addition, the growth with SR leukemia was 11.4%.

Take `CC(=O)/C(=C/c1ccccc1)C(=O)CC(C)C`: the growth with EKVX NSCLC is 99.6%; in the test with SN12C renal it was 108%; in the test on UO-31 renal it was 83.1%; with TK-10 renal, 84.2%; in the test on CAKI-1 renal, 100%; in the test with A498 renal it was 96.1%. Besides, the growth was 9% (active) with CCRF-CEM leukemia, 34.1% with MOLT-4 leukemia and 1.48% (active) in the test on SR leukemia.

With `CCCCCC(=O)c1ccc(OCCCN2CCN(C(=O)OCC)CC2)cc1`, the growth was 83.4% in the test on EKVX NSCLC; 77.4% in the test with UO-31 renal; 101% in the test with TK-10 renal; 96.1% in the test on ACHN renal; 95.2% with CAKI-1 renal; 95.5% with A498 renal. In addition, the growth with CCRF-CEM leukemia was 21.1%; in the test with MOLT-4 leukemia it was 78.6%.

Consider `CC1(O)CCC2CC3OC3(C)CCC3OC3(C)CCC1C2(C)C` (stereo not drawn), for which the growth in the test on EKVX NSCLC is 93.5%; in the test with SN12C renal, 104%; in the test on TK-10 renal it was 109%; in the test on ACHN renal it was 102%; in the test with CAKI-1 renal, 100%; with CCRF-CEM leukemia it was 267%. For the same compound, the growth in the test with MOLT-4 leukemia is 104%.

On to `N#Cc1cc(-c2cc3ccccc3o2)oc1N`, for which the growth in the test on EKVX NSCLC was -26.4% (active); in the test on SN12C renal it was 8.73% (active); in the test with TK-10 renal it was 11.9%; with ACHN renal, 1.36% (active); in the test with CAKI-1 renal, -10.4% (active); in the test with CCRF-CEM leukemia it was -29.6% (active). Moreover, the growth in the test on MOLT-4 leukemia is -12.4% (active); with SR leukemia it was -23.5% (active).

Take `COc1ccc(OC)c(/C=C/c2nc(SCc3ccccc3)n(-c3ccc(Cl)cc3)n2)c1`: the growth was 74.3% with EKVX NSCLC; 74.2% in the test with SN12C renal; -48.7% (active) in the test on UO-31 renal; 105% in the test with TK-10 renal; 0.228% (active) with CAKI-1 renal; 24.2% with CCRF-CEM leukemia. Also, the values for the growth in the test on MOLT-4 leukemia and in the test on SR leukemia were 30.4% and 19.5%, respectively.

Regarding `COc1ccc(N=C2C(=Nc3ccc(OC)cc3)N(c3ccc(N(C)C)cc3)C(=S)N2c2ccc(OC)cc2)cc1`, the growth in the test on EKVX NSCLC was 90.1%; with UO-31 renal it was 16.3%; in the test with TK-10 renal, 95.1%; with ACHN renal, 81.6%; in the test on CAKI-1 renal, 53.3%; with A498 renal it was 71.1%. Further, the growth with CCRF-CEM leukemia was 52%; in the test with MOLT-4 leukemia, 10.8%; in the test with SR leukemia it was 46.3%.

As for `CCN(CC)CCNC(=O)c1ccc(NC(C)=O)cc1`, the growth with EKVX NSCLC is 100%; in the test on SN12C renal, 94.6%; in the test with UO-31 renal, 98.3%; with TK-10 renal, 103%; in the test with CAKI-1 renal, 95.2%; in the test with A498 renal it was 78.7%. The growth was 114% with CCRF-CEM leukemia, 107% in the test on MOLT-4 leukemia and 101% with SR leukemia.

In the case of `CCCCCCN(CCCCCC)CC(O)c1ccc2c3c(cccc13)CC2` (stereo not drawn), the growth in the test on EKVX NSCLC was 71.5%; in the test on SN12C renal, 61.4%; in the test on UO-31 renal, 32%; in the test with ACHN renal it was 53.8%; in the test on CAKI-1 renal, 59.6%; in the test with A498 renal, 24.5%. The growth with MOLT-4 leukemia is 53.3%; in the test with SR leukemia it was 21.7%.

For the compound `COc1ccc2c(c1)nc(N)c1c3cccnc3cn21`, the growth was 66.5% in the test on EKVX NSCLC; 42.3% with UO-31 renal; 51.3% with TK-10 renal; 37.8% in the test with ACHN renal; -15.7% (active) in the test on CAKI-1 renal; -9.56% (active) in the test on A498 renal. The growth is 22.7% in the test with CCRF-CEM leukemia, 30.9% in the test on MOLT-4 leukemia and 6.83% (active) with SR leukemia.

For the origin of these results see PubChem BioAssay (NCI).
